{"source": "PubChem BioAssay AID651598", "about": "(Sanford-Burnham Center for Chemical Genomics, 2012)", "note": "“And” between values parts separate entries of the source, which are not always exact repeats. Identical values can stand only once.", "data": [{"molecular_target": "Apelin receptor (Homo sapiens) (UniProt P35414)", "sequence (P35414 whole entry, looked up)": "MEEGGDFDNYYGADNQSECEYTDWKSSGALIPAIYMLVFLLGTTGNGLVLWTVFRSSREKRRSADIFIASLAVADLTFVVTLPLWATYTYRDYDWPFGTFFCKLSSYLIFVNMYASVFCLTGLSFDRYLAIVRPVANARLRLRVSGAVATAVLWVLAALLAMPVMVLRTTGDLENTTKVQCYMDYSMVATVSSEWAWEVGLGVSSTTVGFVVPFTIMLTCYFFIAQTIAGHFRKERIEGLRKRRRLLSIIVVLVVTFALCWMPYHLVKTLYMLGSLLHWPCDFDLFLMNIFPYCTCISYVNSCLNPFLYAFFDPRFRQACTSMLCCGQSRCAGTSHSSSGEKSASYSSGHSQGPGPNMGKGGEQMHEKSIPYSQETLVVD", "experiment": "APJ beta-arrestin recruitment blockade alongside CXCR6 – cell-based, DiscoveRx, panel, CHO-K1, counter-screen for CXCR6 antagonist project, SAR follow-up (AID 651598)", "conditions": "CHO-K1 PathHunter beta-arrestin luminescence, antagonist mode; run 4, at 80 µM (top of the series)", "values": [{"smiles": "COc1cc(C(=O)NC2CC3CCC(C2)N3CC(=O)Nc2ccccc2)cc(OC)c1OC", "note": "(stereo not drawn)", "inhibition": "-13.5% and 16.7%"}, {"smiles": "COc1cc(C(=O)NC2CC3CCCC(C2)N3CC(=O)Nc2ccccc2)cc(OC)c1OC", "note": "(stereo not drawn)", "inhibition": "17% and 11.6% and 7.8%"}, {"smiles": "COc1cc(C(=O)NC2CCN(CC(=O)Nc3ccccc3)CC2)cc(OC)c1OC", "inhibition": "-1.54%"}]}]}
